# In the library only some 0.93% were active in any assay of this set; here they are far more common.
# HIF act – HIF pathway transcriptional activators, primary screen, cell-based, U2OS HRE-luciferase, luminescence | U2OS HRE-luciferase reporter; normalized: DMSO 0%, desferrioxamine 100% | activation, % at 7.5 µM (by protocol) | 300,000 compounds, 0.32% hits;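 active means mean activation of at least 10% of the iron chelator positive control signal, with at least half of replicates also reaching 10%; inconclusive means mean and replicate majority disagree about reaching 10%; inactive means mean and most replicates under 10%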
# Jurkat NFkB inh – inhibitors of induced NF-kB luciferase reporter, primary screen, TCR NF-kB activation inhibitor project, cell-based, luminescence, uHTS; inhibition, % at 4 µM; 330,000 compounds, 0.53% hits; Jurkat, PMA/ionomycin-induced NF-kB luciferase reporter; in the data active means inhibition above about 50%
# 697 NFkB inh – inhibitors of PMA/ionomycin-induced NF-kB reporter, 697 cells, primary screen, B-cell NF-kB inhibitor project, cell-based, luminescence, uHTS. 330,000 compounds, 0.33% hits. inhibition, % at 4 µM. 697 B-cell NF-kB luciferase reporter, 16 h; in the data active means inhibition above about 35%
# F508del corr – F508del CFTR correction, initial screen, CFBE line, single point. activity (quench increase), % at 7.58 µM. 350,000 compounds, 0.36% hits. CFBE cells, YFP halide quenching; stimulated with forskolin plus potentiator P3; % fluorescence drop versus neutral controls;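 active means mean added fluorescence quench of at least 8% versus neutral control, with both replicates also reaching 8%; inconclusive means only one of the mean or replicate conditions met; inactive means mean below 8% and not both replicates reaching 8%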;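 further: cells transiently co-express mutant CFTR-F508del with the halide-sensitive YFP; corrector assay measuring rescue of mutant channel to the surface after 24 h compound exposure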
# Jurkat NFkB conf – PMA/ionomycin-induced NF-kB reporter inhibitors, Jurkat retest, confirmation, T-cell NF-kB inhibitor project, cell-based, luminescence, single concentration; AID 435020, 2010; inhibition, % at 4 µM; shares compounds with Jurkat NFkB inh; Jurkat NF-kB luciferase, 16 h; 2,700 compounds, 27% hits;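 active means inhibition reaching about 45% at 4 µM in either replicate, limit read from the data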;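 further: plate controls were PMA/ionomycin stimulated DMSO wells for no effect and unstimulated DMSO wells for full effect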
# 697 NFkB conf – PMA/ionomycin-induced NF-kB reporter inhibitors, 697 retest, confirmation, B-cell NF-kB inhibitor project, cell-based, luminescence, single concentration | 697 B-cell NF-kB luciferase, 16 h | 2,000 compounds, 35% hits | inhibition, % at 4 µM | shares compounds with 697 NFkB inh; in the data active means inhibition mostly above about 28%, no sharp cut-off; inactive means mostly below about 22%
# Active calls of the source: *; i = inactive; ? = inconclusive; . = no result given.
SMILES,HIF act,Jurkat NFkB inh,697 NFkB inh,F508del corr,Jurkat NFkB conf,others
CCOc1cc(C#N)c(NC(=O)c2cccnc2Cl)cc1OCC,0.0,6.5,17.1,.,.,
O=c1oc2ccccc2cc1-c1nc2c(s1)CCCC2,-1.1,-164.7,-305.4,0.4,-78.9,697 NFkB conf=-369.2
COc1ccc2[nH]c(C(=O)Nc3ccc(C)c(F)c3)cc2c1,4.3,-49.1,-27.5,1.5,.,
CCN(C(=O)COC(=O)/C=C/c1ccc2c(c1)OCO2)c1c(N)n(Cc2ccccc2)c(=O)[nH]c1=O,.,.,.,-0.2,.,
COc1ccc2c3c([nH]c2c1)[C@H](CO)N(C(=O)NC(C)C)CC31CCN(Cc2ccccc2)CC1,.,.,.,3.3,.,
COc1ccc(CCNc2ncnc3sccc23)cc1OC,-0.7,64.3*,74.6*,-1.4,66.8*,697 NFkB conf=92.3*
Cc1ccc(-c2ccc([C@H]3[C@@H](CO)N4C(=O)CN(C(=O)c5ccc(F)cc5)C[C@@H]34)cc2)cc1,.,.,.,-2.1,.,
Cc1ccc(/C=N/Nc2nc3ccccc3s2)o1,0.0,-186.6,-414.4,.,-75.6,697 NFkB conf=-239.6
COc1ccc(NC(=O)N(C)C[C@H]2Oc3ccc(NS(=O)(=O)c4ccc(Cl)cc4)cc3CC(=O)N([C@H](C)CO)C[C@@H]2C)cc1,.,.,.,0.6,.,
COC(=O)Cc1ccc(NC(=O)c2ccc(C(C)(C)C)cc2)cc1,-3.6,64.0*,77.1*,.,78.6*,697 NFkB conf=73.6*
CCCCCCCCNc1ncnc2ccccc12,0.1,71.1*,107.0*,.,68.1*,697 NFkB conf=100.5*
C[C@H]1CN([C@@H](C)CO)C(=O)c2cc(C#Cc3ccncc3)cnc2O[C@@H]1CN(C)C(=O)c1ccccc1F,.,.,.,-4.4,.,
O=C(Nc1ncc(Cc2cccc(Cl)c2)s1)c1cccs1,1.3,-39.8,-117.9,.,.,
COc1ccc2c3c(n(C)c2c1)[C@@H](CO)N(C(=O)c1ccccn1)CC31CCN(C)CC1,.,.,.,-2.5,.,
COc1ccc(CNC(=O)C[C@@H]2C=C[C@@H](NC(=O)CN(C)C)[C@@H](CO)O2)cc1,.,.,.,-2.0,.,
CCCC(=O)Nc1nc2ccc(OC)cc2s1,4.0,-74.9,-112.7,0.7,.,
O=C(Nc1ccc(C2SCCS2)cc1)c1ccccc1,0.8,-150.0,-216.5,-1.8,-109.8,
O=C(C[C@H]1CC[C@H](NS(=O)(=O)c2ccccc2)[C@H](CO)O1)N1CCN(c2ccccc2)CC1,.,.,.,4.0,.,
CN1CCN(c2ccc(NC(=O)c3ccc(-c4ccccc4F)o3)cc2)CC1,.,-170.5,-125.2,2.6,-87.4,
COc1ccc(S(=O)(=O)Nc2ccc3c(c2)C(=O)N([C@H](C)CO)C[C@@H](C)[C@@H](CN(C)C(=O)Cc2ccccc2)OCCCC[C@H](C)O3)cc1,.,.,.,0.0,.,
CCCc1cn(CC[C@H]2CC[C@@H](NS(=O)(=O)c3ccccc3Cl)[C@H](CO)O2)nn1,.,.,.,0.2,.,
CCOC(=O)N1CCC(Nc2c(-c3ccc(C)cc3)c(=O)c2=O)CC1,-0.6,-2.3,-6.9,.,.,
c1ccc(Nc2nc(-c3ccccc3)ns2)cc1,2.3,-189.7,-228.4,0.9,-153.6,
CC(=O)c1sc(Nc2ccccc2)nc1C,.,.,.,-1.9,.,
CC(C)(C)c1ccc(NC(=O)c2ccsc2)cc1,0.5,-180.1,-324.1,-5.0,-166.4,697 NFkB conf=-368.4
SMILES,HIF act,Jurkat NFkB inh,697 NFkB inh,F508del corr,Jurkat NFkB conf,others
C=C(C(=O)c1ccccc1)C(C(=C)C(=O)c1ccccc1)c1ccc(OC)cc1,0.2,55.6*,i,-16.4,-3.4,697 NFkB conf=-164.4
COc1ccc(NC(=O)c2ccc3ccccc3c2)cc1,-13.9,-179.5,-60.8,1.3,-148.9,
Cc1cc(N2CCCCC2)n2ncc(-c3ccccc3)c2n1,-2.8,-184.8,i,.,-63.2,697 NFkB conf=-417.7
COCC(=O)N(C)C[C@@H]1Oc2cc(C#CC3CCCC3)ccc2S(=O)(=O)N([C@@H](C)CO)C[C@H]1C,.,.,.,-1.5,.,
CC(C)NC(=O)N(C)C[C@@H]1OCCCC[C@H](C)Oc2ccc(N(C)C)cc2C(=O)N([C@H](C)CO)C[C@@H]1C,.,.,.,-0.2,.,
CCn1c(C)cc(C(=O)COC(=O)c2ccccc2[N+](=O)[O-])c1C,.,59.1*,41.4*,.,93.8*,697 NFkB conf=47.3*
Cc1ccc2c(c1)S/C(=C\c1cccc[n+]1C)N2CCO,0.2,25.7,-16.1,1.2,.,
O=C(NCc1cccs1)c1cc(-c2cccs2)on1,4.4,-96.4,-47.6,.,.,
Cn1nc(CC(=O)Nc2ccc3c(c2)OCCO3)c2ccccc2c1=O,1.1,52.5*,42.8*,.,66.2*,697 NFkB conf=40.7*
O=C(NCCc1ccccc1)c1ccc2c(c1)OCCCO2,-5.9,87.0*,63.2*,1.0,89.3*,697 NFkB conf=65.8*
COc1cc2c(cc1OC)CN(C(=O)[C@H]1[C@@H]3C(=O)O[C@@H](c4ccccc4)[C@@H](c4ccccc4)N3[C@@H](c3ccccc3OCCO)[C@]13C(=O)Nc1ccc(C#CC4=CCCCC4)cc13)CC2,.,.,.,-2.1,.,
CC(=O)c1c(C)[nH]c(C(=O)OCC(=O)Nc2ccc(C)cc2[N+](=O)[O-])c1C,0.2,61.7*,48.5*,.,68.8*,697 NFkB conf=26.7
Cc1[nH]c2ccccc2c1/C=C/c1nc2ccccc2c(=O)[nH]1,2.0,-167.7,-134.1,-6.4,-32.8,
O=C(Nc1ccc2ccccc2c1)c1cnccn1,0.4,-183.9,-220.0,.,-107.7,
O=C(Nc1ccc(/C=C/c2nc3ccccc3o2)cc1)c1c(F)cccc1F,2.1,-126.5,-115.0,.,.,
Cc1cccc(/C=N/Nc2nncc3ccccc23)c1,-2.1,-167.8,-181.2,-8.5,-100.6,
OC[C@H]1[C@H](c2ccc(-c3ccccc3)cc2)[C@@H]2CN(CCC(F)(F)F)CCCCN12,.,.,.,-0.2,.,
Cc1ccccc1-c1nc2cc(NC(=O)C3CC3)ccc2o1,3.5,-234.9,-302.3,-1.1,-126.5,697 NFkB conf=-245.3
COc1ccc(C(=O)Nc2ccc3ccccc3c2)c(OC)c1,2.4,-181.1,-280.1,2.1,-123.2,697 NFkB conf=-383.4
Cc1cc([N+](=O)[O-])nn1Cc1ccccc1F,0.4,97.3*,50.9*,.,62.0*,697 NFkB conf=76.3*
c1ccc(-c2ccc(-c3nc(-c4ccccn4)no3)cc2)cc1,.,76.8*,39.4*,1.9,80.7*,697 NFkB conf=36.1*
Cn1c2c(c(=O)n(C)c1=O)C(C(F)(F)F)(C(F)(F)F)N=C(c1ccc(Cl)cc1)N2,0.0,71.4*,96.9*,.,85.8*,697 NFkB conf=8.4
O=C(c1cccc(F)c1)N1CC(=O)N2[C@H](CO)[C@H](c3ccc(-c4ccccc4F)cc3)[C@H]2C1,.,.,.,-0.5,.,
O=C(Nc1ccc(-c2nc3ccc(NC(=O)c4cccs4)cc3[nH]2)cc1)c1cccs1,.,91.0*,-131.8,.,-44.6,
CCN1/C(=C/c2ccc3cccc(C)c3[n+]2CC)Sc2ccccc21,3.2,92.3*,101.7*,.,76.7*,697 NFkB conf=86.8*
Oc1ccccc1-c1cc(-c2ccc(F)cc2)n[nH]1,4.5,-164.4,-271.8,1.1,-100.3,697 NFkB conf=-235.5
O=C(Nc1nc2ccc(F)cc2s1)c1ccccn1,-0.7,96.0*,-385.0,0.8,-3.8,697 NFkB conf=-332.4
O=c1c2c3c(sc2nc2n1N=C(c1cccs1)CS2)CCCC3,1.2,-194.9,-312.8,.,-63.5,697 NFkB conf=-120.3
